Assay results reported in PubChem BioAssay AID2284197 (EPA ToxCast).
Calls of active or inactive are those of the source. How the source made its calls: active means hit-call score of the fitted dose curve at least 0.9, where 1 is the maximum; inactive means score below 0.9.

Target: human Thyroid Hormone Receptor Alpha (TRa) Agonism, THRA (gene 7067) (UniProt P10827)
Assay: ERF_TW_NR_COA_hTHRA: Eurofins (ERF) Nuclear Receptor (NR) Functional Coactivator Assay for human Thyroid Hormone Receptor Alpha (TRa) Agonism
Experimental: ERF_TW_NR_COA_hTHRA is a biochemical, single-readout assay that uses extracted gene-proteins in a cell-free assay. Measurements were taken 0.5 hour after chemical dosing in a 96-well plate. See TRalpha Human Thyroid Hormone NHR Functional Agonist Coactivator Assay, Panlabs.ERF_TW_NR_COA_hTHRA is an assay component calculated from the ERF_TW_NR_COA_hTHRA assay. It is designed to measure TR-FRET using a type of inducible reporter as detected by fluorescence intensity of 7-hydroxy-coumarin with FRET: TR-FRET technology.Data from the assay component ERF_TW_NR_COA_hTHRA_Agonist was analyzed at the assay endpoint, ERF_TW_NR_COA_hTHRA_Agonist, in the positive analysis fitting direction relative to DMSO as the negative control and baseline of activity. Using a type of agonist, gain-of-signal activity can be used to understand changes in protein-protein interaction as they relate to gene THRA. […]
Test compound and/or vehicle is incubated with the 0.25 nM TR alpha LBD-GST and coactivator peptide for 30 minutes at RT. Determination of the amount of complex formed is read spectrofluorimetrically (excitation: 337 nm, emission: 520/490 nm). Test compound-induced increase of fluorescence by 50 percent or more relative to the 0.1 uM T3 response indicates possible TR alpha receptor agonist activity.

Sequence of human Thyroid Hormone Receptor Alpha (TRa) Agonism, THRA (gene 7067) (P10827 whole entry, looked up): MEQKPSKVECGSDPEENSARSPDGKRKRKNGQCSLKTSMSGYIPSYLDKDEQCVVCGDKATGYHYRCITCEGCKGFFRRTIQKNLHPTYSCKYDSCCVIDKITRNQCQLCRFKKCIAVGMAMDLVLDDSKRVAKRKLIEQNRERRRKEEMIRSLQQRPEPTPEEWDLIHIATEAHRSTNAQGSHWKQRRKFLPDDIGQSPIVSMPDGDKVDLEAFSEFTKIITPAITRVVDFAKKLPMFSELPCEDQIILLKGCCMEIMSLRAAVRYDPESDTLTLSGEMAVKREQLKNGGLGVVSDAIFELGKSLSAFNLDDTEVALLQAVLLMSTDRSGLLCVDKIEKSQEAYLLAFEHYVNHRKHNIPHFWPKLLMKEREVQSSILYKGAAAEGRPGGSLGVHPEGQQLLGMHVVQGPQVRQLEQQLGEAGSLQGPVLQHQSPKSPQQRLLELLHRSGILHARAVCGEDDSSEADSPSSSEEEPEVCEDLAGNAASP

Row | Compound | outcome
1 | O=C(/C=C/c1ccc(O)cc1)CC(=O)/C=C/c1ccc(O)cc1 | inactive
2 | COc1cc(CCC(=O)CC(=O)CCc2ccc(O)c(OC)c2)ccc1O | inactive
